# Data as given in PubChem BioAssay (EPA / NIEHS).
# Activity calls are given as the source filed them. How the source made its calls: active means hit-call score of the fitted dose curve at least 0.9, where 1 is the maximum; inactive means score below 0.9.
# Read-out: Monocyte Chemoattractant Protein-1 (MCP1), CCL2 (gene 6347)
# Experiment: BSK_3C_MCP1: BioMAP Diversity Plus: 3C Assay for Monocyte Chemoattractant Protein-1 (MCP1) Biomarker Activity (AID 2283017)
# Details: primary human endothelial cells (HUVEC); actives raise or lower the signal
# Description: BSK_3C is a cell-based, multiplexed-readout assay that uses umbilical vein endothelium, a human vascular primary cell, with measurements taken at 24 hours after chemical dosing in a 96-well plate.BSK_3C_MCP1 is an assay component measured in the BSK_3C assay. It measures MCP-1 antibody related to regulation of gene expression using ELISA technology.Data from the assay component BSK_3C_MCP1 was analyzed into 1 assay endpoint. This assay endpoint, BSK_3C_MCP1, was analyzed with bidirectional fitting relative to DMSO as the negative control and baseline of activity. Using a type of binding reporter, gain or loss-of-signal activity can be used to understand changes in the signaling as they relate to the gene CCL2. Furthermore, this assay endpoint can be referred to as a primary readout, because this assay has produced multiple assay endpoints where this one serves a signaling function. To generalize the intended target to other relatable targets, this assay endpoint is annotated to the cytokine intended target family, where the subfamily is chemotactic factor.
# The levels of cell surface (or secreted, indicated by the prefix "s") biomarker endpoints were measured by ELISA. Overt cytotoxicity to cells in confluent adherent cultures (all systems other than the BT system) was assessed by measuring total protein levels using sulforhodamine B (SRB) staining in parallel cultures at the time of biomarker measurements, indicated as SRB endpoints. For proliferation assays for adherent cell types, individual cell types are cultured at sub-confluence and relative cell numbers quantified by SRB staining at time points optimized for each system (48 h: 3C and CASM3C systems; 72 h: BT and HDF3CGF systems; 96 h: SAg system). SRB was performed by staining cells with 0.1% SRB after fixation with 10% TCA and reading wells at 560 nm.Viability and proliferation of PBMC (T cells) was quantified by Alamar Blue reduction for the SAg and BT systems. For PBMC viability (referred to as PBMC Cytotoxicity within the assay endpoint names), cells were plated (75,000/well in a 96-well plate) and then chemical samples added for 1 h before addition of activators, SEB and TSST-1 (20 ng/mL final concentration each). Cells were incubated for 90 h. Then, Alamar Blue (20 uL/well) (Invitrogen, Cat DAL1100) was added for 6 h, and the plates were read with a fluorescence microplate reader at 546/580 nm (excitation/emission). For PBMC proliferation, cells were plated and activated as above but incubated for only 16 h prior to addition of Alamar Blue. Plates were read after 6 h.
SMILES,outcome,AC50
Cc1nccn1-c1ccc(Sc2cccc(C3(C(N)=O)CCOCC3)c2)cc1,inactive,–
OC(CCl)CCl,inactive,–
O=C(O)c1cccc(C[C@@H]2COc3ccc(OCc4nc5cc(F)ccc5s4)cc3[C@@H]2O)c1,inactive,–
Cc1cccc(O)c1C,inactive,–
COc1cc2c(c(OC)c1OC)-c1ccc(OC)c(=O)cc1[C@@H](NC(C)=O)CC2,inactive,–
CCCCCCCCCCCCCCCCOS(=O)(=O)O,inactive,–
OC(Cn1cncn1)(Cn1cncn1)c1ccc(F)cc1F,inactive,–
FC(F)C(F)(F)COCC1CO1 (stereo not given),inactive,–
O=S1(=O)CCCO1,inactive,–
O=S(=O)(O)CCC(F)(F)C(F)(F)C(F)(F)C(F)(F)C(F)(F)C(F)(F)F,inactive,–
c1ccc(C(O[C@@H]2CCCN(CCc3ccc4c(c3)OCO4)C2)c2ccccc2)cc1,inactive,–
CCOC(N)=O,inactive,–
NC(N)=O,inactive,–
CCn1nc(C)c2c1C(=O)NCC(c1ccc(O)cc1)=N2,inactive,–
C[Si](C)(C)C(F)(F)C(F)(F)C(F)(F)F,inactive,–
CCc1cccc(CC)c1N,inactive,–
CCc1ccc(O)c(C(C)(C)C)c1,–,30.9 µM (active)
Cc1ncc([C@@H](CCCCCCc2ccc3c(n2)NCCC3)CC(=O)O)cn1,inactive,–
O=C1CN(N=Cc2ccc([N+](=O)[O-])o2)C(=O)N1,inactive,–
FC(F)(F)C(F)(F)C(F)(F)C(F)(F)C(F)(F)C(F)(F)I,inactive,–

SMILES,outcome,AC50
CNC(C)=O,inactive,–
CCCCCCCCN(C)C,inactive,–
O=S(=O)(O)c1ccc(N=Nc2c(O)ccc3cc(S(=O)(=O)O)ccc23)cc1,inactive,–
CCCCCCCCCCCCCCO,–,30.5 µM (active)
CCN(CC)C(=S)SSC(=S)N(CC)CC,–,30.6 µM (active)
CCCCN1C(=O)[C@@H]([C@H](O)C2CCCCC2)NC(=O)C12CCN(Cc1ccc(Oc3ccc(C(=O)O)cc3)cc1)CC2,–,14.9 µM (active)
CCCOc1ccc(S(=O)(=O)N2CCN(CC)CC2)cc1-c1nc2c(CC)n(Cc3ccccn3)nc2c(=O)[nH]1,inactive,–
CCCCCCCC/C=C\CCCCCCCC(=O)OC[C@@H](O)[C@H]1OC[C@H](O)[C@H]1O,inactive,–
OC[C@H]1O[C@@](CO)(O[C@H]2O[C@H](CO)[C@@H](O)[C@H](O)[C@H]2O)[C@@H](O)[C@@H]1O,inactive,–
c1ccc2ncccc2c1,inactive,–
Cn1c(=O)c2[nH]cnc2n(C)c1=O,inactive,–
O=C(O)c1cccc(C(=O)O)c1,inactive,–
OCCC(F)(F)C(F)(F)C(F)(F)C(F)(F)F,inactive,–
CCCCC(CC)C(=O)OCCOCCOCCOC(=O)C(CC)CCCC (stereo not given),inactive,–
O=C(O)[C@H](O)[C@@H](O)C(=O)O,inactive,–
OCCNCCO,inactive,–
CCCC(CCC)C(=O)O,inactive,–
C[C@]12C=CC(=O)C=C1CC[C@H]1[C@@H]3C[C@@H](O)[C@](O)(C(=O)CO)[C@@]3(C)C[C@H](O)[C@@]12F,inactive,–
c1ccc2cc3ccccc3cc2c1,inactive,–
Cc1ccc(S(=O)(=O)NC(=O)NN2CCCCCC2)cc1,inactive,–
